The source of these data is PubChem BioAssay (Tox21).

SMILES strings stand for the structures. Values without a mark were called inactive. Records with an inconclusive call do not appear. Calls of active or inactive are those of the source. Unless noted, the call rests on the fitted dose curve.

Experiment [1] is described as follows: qHTS assay to identify small molecule agonists of the sonic hedgehog signaling (Shh) pathway (AID 1259368).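 Further: NIH/3T3-derived 3T3Gli1-Luc cells carrying a stable Gli1-driven firefly luciferase reporter; series mostly up to about 92 µM; nearly all actives have a fitted effect of over 15% in size.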 The essentials: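 A Gli1 transcriptional response element controlled firefly luciferase in 3T3Gli1-Luc cells. Compounds and a positive control were added 4 hr after plating, and cells were incubated a further 24 hr at 37 C before luminescence detection.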
On the technique in general: qHTS replaces the single test concentration by a dilution series.

Experiment [2] can be described thus: qHTS assay to identify small molecule antagonists of the sonic hedgehog signaling (Shh) pathway (AID 1259369). Further: nearly all actives have a fitted effect of over 45% in size. In short, it runs like this:
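For antagonist detection, the reporter line received test compounds together with conditioned medium, incubated 24hr at 37 C, 5% CO2, then luminescence was recorded following 30min room-temperature luciferase reagent incubation.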

Experiment [3] is described as follows: qHTS assay to identify small molecule agonists of the androgen receptor (AR) signaling pathway in the presence of an antagonist - cell viability counter screen (AID 1259379; active means well fitted curve in the direction sought with a large enough effect in the repeat runs; an effect the other way counts as inactive or inconclusive;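 further: MDA-kb2 human breast cancer cells carrying an MMTV luciferase reporter; series mostly up to about 92 µM; nearly all actives have a fitted effect of over 25% in size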). The essentials: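 Seed MDA-kb2 at 3,000 cells/well; incubate 5 hr, 37C, 0% CO2. Add nilutamide to 3.0uM final, then pin compounds at 15 concentrations. Incubate 16 hr. Add CellTiter-Fluor at 15 hr, read fluorescence after 1 hr.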

The nature of experiment [4]: qHTS assay to identify small molecule agonists of the estrogen receptor beta (ER-beta) signaling pathway - cell viability counter screen (AID 1259380; active means well fitted curve in the direction sought with a large enough effect in the repeat runs; an effect the other way counts as inactive or inconclusive; further: nearly all actives have a fitted effect of over 30% in size). The essentials: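 CellTiter-Glo read, 30 min RT, same wells as bla assay; cells ER-beta-UAS-bla HEK293T; 16 hr compound, 37C; medium 2% charcoal-stripped FBS.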
Experiment [5] is described as follows: qHTS assay to identify small molecule antagonists of the estrogen receptor beta (ER-beta) signaling pathway - cell viability counter screen (AID 1259382; active means well fitted curve in the direction sought with a large enough effect in the repeat runs; an effect the other way counts as inactive or inconclusive; further: series mostly up to about 92 µM; nearly all actives have a fitted effect of over 55% in size). The essentials:
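In this multiplexed counter screen, cells were seeded at 2,000 per well in medium with 2% charcoal-stripped FBS and incubated 6 hr before compound and 1nM final E2 were added. Sixteen hours later, ATP-based luminescence reported viability.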

In experiment [6] the target is Estrogen receptor (Homo sapiens) (UniProt P03372). The experiment is described as follows: qHTS assay to identify small molecule agonists of the estrogen receptor alpha (ER-alpha) signaling pathway in the presence of an antagonist (AID 1259383). Further: top concentration of the series differs between compounds; nearly all actives have a fitted effect of over 15% in size. The essentials:
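Stably transfected VM7Luc4E2 reporter cells, kept 5 days in charcoal-stripped serum, received ICI-182,780 at 10.0nM final before compound addition. Following 22hr incubation at 37C and 5% CO2, luciferase signal was read by luminescence.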

The nature of experiment [7]: qHTS assay to identify small molecule agonists or antagonists of the thyroid stimulating hormone receptor (TSHR) signaling pathway - wild type cell line counter screen (AID 1259384). The essentials:
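Wild-type HEK293 cells were plated 18 h at 37 C/5% CO2, pin-dosed with compound plus Ro20-1724 medium, held 30 min at room temperature, then given cAMP-d2 and anti-cAMP-cryptate; fluorescence was read after 1 h. Fifteen concentrations, triplicate.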

Experiment [8] has as its target Thyrotropin receptor (Homo sapiens) (UniProt P16473). The experiment is described as follows: qHTS assay to identify small molecule antagonists of the thyroid stimulating hormone receptor (TSHR) signaling pathway (AID 1259385). Further: nearly all actives have a fitted effect of over 20% in size. The essentials:
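TSHR-HEK293 cells were plated and held 18 h at 37C/5% CO2, then given compound plus Ro20-1724 and stimulated with TSH at 1.5 ng/mL final. After 30 min at room temperature, cAMP was detected with cAMP-d2/anti-cAMP-cryptate (1 h) by fluorescence.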

The nature of experiment [9]: qHTS assay to identify small molecule agonists of the estrogen receptor alpha (ER-alpha) signaling pathway in the presence of an antagonist - cell viability counter screen (AID 1259386; active means well fitted curve in the direction sought with a large enough effect in the repeat runs; an effect the other way counts as inactive or inconclusive;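 further: series mostly up to about 92 µM; cells exposed to compounds for 22 h at 37 °C before the viability read; nearly all actives have a fitted effect of over 30% in size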). In short, it runs like this:
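Viability counter screen using VM7Luc4E2 (full-length ER-alpha, four ERE-luciferase). The cells were treated with compounds alongside ICI-182,780 10.0nM for 22hr, and live-cell protease fluorescence was quantified with CellTiter-Fluor.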

Experiment [10] has as its target Progesterone receptor (Homo sapiens) (UniProt P06401). The experiment is described as follows: qHTS assay to identify small molecule agonists of the progesterone receptor (PR) signaling pathway (AID 1346784). Further: nearly all actives have a fitted effect of over 30% in size. The essentials: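 HEK 293T PR-UAS-bla reporter cells, 2% charcoal-stripped FBS; 6 hr settle at 37C/5% CO2, compound (DMSO) 16 hr, LiveBLAzer B/G FRET substrate 2 hr RT, fluorescence intensity read.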

The target is the same in experiment [11]. The experiment is described as follows: qHTS assay to identify small molecule antagonists of the progesterone receptor (PR) signaling pathway (AID 1346795; active means well fitted inhibition curve with a large enough effect in the signal ratio in the repeat runs, not every such curve was filed as active; the % refers to the signal ratio). In short, it runs like this:
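Beta-lactamase reporter, HEK293T PR-UAS-bla line; 2% charcoal-stripped FBS; 6 hr pre-incubation, 37C/5% CO2. Compound + R5020 1 nM final, 16 hr. LiveBLAzer B/G FRET substrate, 2 hr RT; fluorescence intensity read.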

Experiment [12] in a line: qHTS assay to identify small molecule antagonists of the progesterone receptor (PR) signaling pathway - cell viability counter screen (AID 1346798; active means well fitted curve in the direction sought with a large enough effect in the repeat runs; an effect the other way counts as inactive or inconclusive; further: nearly all actives have a fitted effect of over 50% in size; further: potency means the concentration at half of the fitted maximal effect). In short, it runs like this:
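Luminescence readout (CellTiter-Glo, 30 min, RT) of viability in PR-UAS-bla HEK293T cells exposed to compound and R5020 agonist for 16 hr at 37C, 5% CO2; run in the same wells as the beta-lactamase reporter read.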

The nature of experiment [13]: qHTS assay to identify small molecule agonists of the progesterone receptor (PR) signaling pathway - cell viability counter screen (AID 1346799). Further: nearly all actives have a fitted effect of over 45% in size. Further: potency means the concentration at half of the fitted maximal effect. The essentials: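 HEK293T PR-UAS-bla, 3,000 cells/well, 2% charcoal-stripped FBS; 6 h settle, compound 16 h at 37C/5% CO2; LiveBLAzer 2 h RT, then CellTiter-Glo 30 min RT, luminescence read.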
The nature of experiment [14]: qHTS assay to identify small molecule antagonists of the TGF-beta/Smad signaling pathway - cell viability counter screen (AID 1346824; active means well fitted curve in the direction sought with a large enough effect in the repeat runs; an effect the other way counts as inactive or inconclusive; further: nearly all actives have a fitted effect of over 50% in size). In short, it runs like this: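 SBE-bla HEK 293T cells were plated overnight at 37 C, then given compounds in DMSO plus TGF-beta1 (added as 0.25 ng/mL solution) for 5 hr. After the bla read, CellTiter-Glo was added to the same wells and luminescence read after 30 min at room temperature.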

The nature of experiment [15]: qHTS assay to identify small molecule agonists of the TGF-beta/Smad signaling pathway - cell viability counter screen (AID 1346829; active means well fitted curve in the direction sought with a large enough effect in the repeat runs; an effect the other way counts as inactive or inconclusive; further: top concentration of the series differs between compounds; nearly all actives have a fitted effect of over 45% in size). The essentials: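 Compound-treated SBE-bla HEK 293T cells (5 hr, 37 C) were assessed for viability with CellTiter-Glo in parallel with the reporter read.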
Experiment [16] in a line: qHTS assay to identify small molecule agonists of the TGF-beta/Smad signaling pathway (AID 1346859; active means well fitted activation curve with a large enough effect in the signal ratio in the repeat runs, not every such curve was filed as active; the % refers to the signal ratio; further: series mostly up to about 77 µM). In short, it runs like this:
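Read-out: fluorescence at 460 and 530 nm (405 nm excitation) after a 2 hr room-temperature incubation with beta-lactamase FRET substrate. SBE-bla HEK 293T cells had been treated with test compounds for 5 hr at 37 C.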

In experiment [17] the target is Thyrotropin-releasing hormone receptor (Homo sapiens) (UniProt P34981). The experiment is described as follows: qHTS assay to identify small molecule antagonists of the thyrotropin-releasing hormone receptor (TRHR) signaling pathway (AID 1346877; active means well fitted inhibition curve with a large enough effect in the repeat runs, not every such curve was filed as active; further: series mostly up to about 51 µM). The essentials: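 Following an 18 h incubation at 37 °C and a 2 h calcium dye load, TRHR-HEK293 cells were exposed to compound (5 min, room temperature) and challenged with TRH, 1 nM final.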
Thyrotropin-releasing hormone receptor (Homo sapiens), sequence (P34981 whole entry, looked up): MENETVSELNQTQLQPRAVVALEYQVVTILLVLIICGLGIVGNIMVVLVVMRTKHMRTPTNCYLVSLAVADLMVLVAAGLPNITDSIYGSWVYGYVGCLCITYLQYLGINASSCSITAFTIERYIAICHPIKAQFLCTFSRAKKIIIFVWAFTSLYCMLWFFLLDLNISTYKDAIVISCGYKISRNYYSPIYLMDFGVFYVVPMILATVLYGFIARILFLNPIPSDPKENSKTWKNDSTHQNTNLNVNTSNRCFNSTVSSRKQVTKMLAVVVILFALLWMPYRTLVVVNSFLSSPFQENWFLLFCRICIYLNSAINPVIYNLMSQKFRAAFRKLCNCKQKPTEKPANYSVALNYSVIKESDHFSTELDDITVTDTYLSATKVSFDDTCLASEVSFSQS

For experiment [18], the target named is Androgen receptor (Homo sapiens) (UniProt P10275). The experiment is described as follows: qHTS assay to identify small molecule agonists of the androgen receptor (AR) signaling pathway in the presence of an antagonist (AID 1259381). Further: nearly all actives have a fitted effect of over 15% in size. In short, it runs like this: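 Test compounds at 15 concentrations were incubated for 16hr with MDA-kb2 reporter cells in presence of 3.0uM nilutamide (final). Signal: ONE-Glo luciferase luminescence.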
Androgen receptor (Homo sapiens), sequence (P10275 whole entry, looked up): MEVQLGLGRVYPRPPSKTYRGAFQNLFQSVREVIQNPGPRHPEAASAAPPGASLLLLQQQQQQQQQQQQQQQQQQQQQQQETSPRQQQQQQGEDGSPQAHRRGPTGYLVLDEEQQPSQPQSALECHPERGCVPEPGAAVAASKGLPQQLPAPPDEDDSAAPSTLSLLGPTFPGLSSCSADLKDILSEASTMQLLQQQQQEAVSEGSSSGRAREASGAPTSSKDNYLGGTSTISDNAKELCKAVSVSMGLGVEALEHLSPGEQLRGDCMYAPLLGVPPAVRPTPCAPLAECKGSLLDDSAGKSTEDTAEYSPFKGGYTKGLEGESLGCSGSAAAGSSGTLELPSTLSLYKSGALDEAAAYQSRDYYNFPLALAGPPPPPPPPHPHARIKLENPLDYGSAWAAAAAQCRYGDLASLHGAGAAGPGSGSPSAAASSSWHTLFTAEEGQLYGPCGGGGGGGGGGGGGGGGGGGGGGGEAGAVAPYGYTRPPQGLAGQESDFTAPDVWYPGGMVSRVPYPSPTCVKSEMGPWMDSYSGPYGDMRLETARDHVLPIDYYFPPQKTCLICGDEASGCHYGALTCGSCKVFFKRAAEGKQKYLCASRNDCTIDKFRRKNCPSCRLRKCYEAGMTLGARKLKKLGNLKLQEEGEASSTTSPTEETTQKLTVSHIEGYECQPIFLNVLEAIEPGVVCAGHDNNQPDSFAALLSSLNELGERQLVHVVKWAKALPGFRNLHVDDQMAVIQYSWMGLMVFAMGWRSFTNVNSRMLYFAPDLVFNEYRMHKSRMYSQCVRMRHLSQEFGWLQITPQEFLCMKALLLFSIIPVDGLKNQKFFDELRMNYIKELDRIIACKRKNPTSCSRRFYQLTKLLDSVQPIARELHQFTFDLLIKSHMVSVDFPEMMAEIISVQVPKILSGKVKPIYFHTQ

Experiment [19] concerns the target Estrogen receptor beta (Homo sapiens) (UniProt Q92731). The experiment is described as follows: qHTS assay to identify small molecule antagonists of the estrogen receptor beta (ER-beta) signaling pathway (AID 1259378; active means well fitted inhibition curve with a large enough effect in the signal ratio in the repeat runs, not every such curve was filed as active; the % refers to the signal ratio). In short, it runs like this: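 ER-beta-UAS-bla HEK293T (GripTite) cells in 2% charcoal-stripped FBS medium were preincubated 6 hr at 37C, dosed with compound, then stimulated with 1 nM E2 (final) for 16 hr; beta-lactamase reporter read by B/G FRET fluorescence after 2 hr substrate loading.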

Progesterone receptor (Homo sapiens), sequence (P06401 whole entry, looked up): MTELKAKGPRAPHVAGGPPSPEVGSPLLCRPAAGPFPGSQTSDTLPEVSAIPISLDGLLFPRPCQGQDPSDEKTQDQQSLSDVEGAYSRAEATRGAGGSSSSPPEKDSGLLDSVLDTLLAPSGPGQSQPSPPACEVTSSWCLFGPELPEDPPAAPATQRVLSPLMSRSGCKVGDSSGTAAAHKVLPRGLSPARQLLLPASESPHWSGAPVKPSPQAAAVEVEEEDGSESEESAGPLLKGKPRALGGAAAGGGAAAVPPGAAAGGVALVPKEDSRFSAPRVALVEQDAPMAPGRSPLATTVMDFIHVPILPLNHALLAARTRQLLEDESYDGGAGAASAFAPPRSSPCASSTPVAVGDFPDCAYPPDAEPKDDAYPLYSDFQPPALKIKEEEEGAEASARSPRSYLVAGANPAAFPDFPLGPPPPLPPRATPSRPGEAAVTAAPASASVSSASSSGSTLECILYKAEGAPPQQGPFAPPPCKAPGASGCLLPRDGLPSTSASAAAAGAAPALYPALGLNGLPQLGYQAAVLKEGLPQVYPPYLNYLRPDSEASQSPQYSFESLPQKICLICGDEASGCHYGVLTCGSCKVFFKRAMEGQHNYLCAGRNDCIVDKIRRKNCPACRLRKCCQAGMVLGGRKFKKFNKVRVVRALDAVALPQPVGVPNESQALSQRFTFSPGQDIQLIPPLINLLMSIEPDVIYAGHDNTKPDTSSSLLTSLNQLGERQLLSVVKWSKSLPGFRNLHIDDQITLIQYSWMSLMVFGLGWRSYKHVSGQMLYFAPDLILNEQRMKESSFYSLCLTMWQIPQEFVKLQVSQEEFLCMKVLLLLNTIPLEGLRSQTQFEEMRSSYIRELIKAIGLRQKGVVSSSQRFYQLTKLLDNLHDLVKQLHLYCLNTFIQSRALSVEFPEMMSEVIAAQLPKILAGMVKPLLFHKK
Thyrotropin receptor (Homo sapiens), sequence (P16473 whole entry, looked up): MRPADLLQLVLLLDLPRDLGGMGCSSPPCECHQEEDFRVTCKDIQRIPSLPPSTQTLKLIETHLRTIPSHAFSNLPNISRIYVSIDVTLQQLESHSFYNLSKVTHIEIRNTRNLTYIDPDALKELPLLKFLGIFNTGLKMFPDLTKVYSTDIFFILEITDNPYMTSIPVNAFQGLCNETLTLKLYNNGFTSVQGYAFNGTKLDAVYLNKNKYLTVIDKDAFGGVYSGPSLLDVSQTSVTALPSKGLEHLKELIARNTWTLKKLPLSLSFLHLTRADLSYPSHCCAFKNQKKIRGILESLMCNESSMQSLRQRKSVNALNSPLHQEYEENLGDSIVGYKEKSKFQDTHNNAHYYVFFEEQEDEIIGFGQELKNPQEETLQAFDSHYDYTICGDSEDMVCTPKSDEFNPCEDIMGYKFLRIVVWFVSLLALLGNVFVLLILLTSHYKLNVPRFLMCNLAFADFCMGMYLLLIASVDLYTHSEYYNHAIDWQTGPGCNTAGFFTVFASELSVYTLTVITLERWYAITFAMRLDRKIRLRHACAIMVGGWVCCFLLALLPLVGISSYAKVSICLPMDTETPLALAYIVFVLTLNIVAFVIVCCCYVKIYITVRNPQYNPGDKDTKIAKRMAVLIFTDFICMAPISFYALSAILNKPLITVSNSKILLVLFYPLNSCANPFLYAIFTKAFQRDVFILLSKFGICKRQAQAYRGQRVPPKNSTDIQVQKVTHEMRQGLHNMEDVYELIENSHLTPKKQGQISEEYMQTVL
Estrogen receptor (Homo sapiens), sequence (P03372 whole entry, looked up): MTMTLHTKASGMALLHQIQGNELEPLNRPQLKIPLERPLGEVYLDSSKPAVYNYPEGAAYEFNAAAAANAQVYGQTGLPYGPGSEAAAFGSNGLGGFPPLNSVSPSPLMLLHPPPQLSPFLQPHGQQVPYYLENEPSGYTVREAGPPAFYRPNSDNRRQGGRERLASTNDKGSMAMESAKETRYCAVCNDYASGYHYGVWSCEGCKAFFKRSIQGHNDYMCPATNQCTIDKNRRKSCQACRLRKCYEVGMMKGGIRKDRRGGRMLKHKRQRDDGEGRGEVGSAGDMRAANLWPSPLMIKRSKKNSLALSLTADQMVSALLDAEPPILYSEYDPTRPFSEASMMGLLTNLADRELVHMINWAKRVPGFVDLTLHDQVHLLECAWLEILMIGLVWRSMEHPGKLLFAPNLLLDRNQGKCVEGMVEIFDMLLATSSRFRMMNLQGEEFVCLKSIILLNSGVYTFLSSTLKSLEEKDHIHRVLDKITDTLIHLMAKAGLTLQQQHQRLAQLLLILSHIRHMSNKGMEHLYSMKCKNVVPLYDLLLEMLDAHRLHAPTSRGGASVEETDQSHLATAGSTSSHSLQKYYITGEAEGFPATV
Estrogen receptor beta (Homo sapiens), sequence (Q92731 whole entry, looked up): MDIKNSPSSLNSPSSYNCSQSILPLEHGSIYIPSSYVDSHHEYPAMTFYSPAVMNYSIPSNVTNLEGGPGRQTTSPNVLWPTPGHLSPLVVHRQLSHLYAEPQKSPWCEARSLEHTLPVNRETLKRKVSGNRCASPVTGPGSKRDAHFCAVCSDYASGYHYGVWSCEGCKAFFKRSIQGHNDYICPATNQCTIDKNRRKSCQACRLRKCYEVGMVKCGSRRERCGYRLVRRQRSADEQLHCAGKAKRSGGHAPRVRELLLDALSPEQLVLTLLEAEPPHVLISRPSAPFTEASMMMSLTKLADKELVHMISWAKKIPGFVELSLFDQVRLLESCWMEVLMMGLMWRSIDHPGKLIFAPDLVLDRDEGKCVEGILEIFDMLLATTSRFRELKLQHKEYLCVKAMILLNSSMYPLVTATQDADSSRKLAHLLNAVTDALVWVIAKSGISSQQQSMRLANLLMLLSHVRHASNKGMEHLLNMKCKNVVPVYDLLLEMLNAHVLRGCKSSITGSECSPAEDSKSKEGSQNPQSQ

In the case of `CCO[Si](CCCN=C=O)(OCC)OCC`, the Potency result in experiment [1], in [2], in experiment [3], in experiment [4], in [5] and in experiment [6] was “inactive” each time. The Potency entry in experiment [8], in [10], in [11], in [12] and in experiment [13] was “inactive” throughout. For the same compound, the call in [7], in experiment [9], in experiment [14], in experiment [15], in experiment [16] and in [17] was inactive.
As for `Cc1ncc(CSSCc2cnc(C)c(O)c2CO)c(CO)c1O`, the Potency entry in [1], in [2], in experiment [3], in [4], in experiment [18] and in experiment [5] was “inactive” each time. Besides, the Potency result in experiment [6], in [8], in [10], in [11], in experiment [12] and in experiment [13] was “inactive” throughout. For the same compound, the result in [9], in experiment [14], in experiment [15], in experiment [16] and in experiment [17] was inactive.
Turning to `CCCCCCOC(=O)c1ccccc1O`, the Potency entry in experiment [1], in experiment [2], in [19], in experiment [3], in experiment [18] and in experiment [5] was “inactive” each time. Besides, the Potency entry in experiment [6] and in experiment [8] was “inactive” throughout. In addition, the compound was classed as inactive in [7], in experiment [9], in experiment [14], in [15], in experiment [16] and in experiment [17]. Besides, the Potency is 24.3 µM (active) in experiment [12] and 30.6 µM (active) in [13].
Consider `CCCCCCC(=O)OCC`, for which the Potency entry in [1], in experiment [2], in [19], in [3], in experiment [6] and in [8] was “inactive” each time. Also, the Potency result in [10], in experiment [11], in [12] and in [13] was “inactive” each time. Moreover, the result in experiment [9], in experiment [14], in experiment [15], in experiment [16] and in [17] was inactive.
Consider `CCC(C)(C)C1CCC(OC)CC1` (stereo unspecified), for which the Potency entry in experiment [1], in experiment [2], in experiment [19], in experiment [3], in experiment [4] and in [6] was “inactive” in each case. Further, the Potency result in [8], in experiment [10], in experiment [11], in experiment [12] and in [13] was “inactive” throughout. Also, the result in experiment [9], in experiment [14], in [15], in experiment [16] and in experiment [17] was inactive.
As for `O=c1[nH]c(=O)n([C@H]2O[C@H](CO)[C@@H](O)[C@@H]2O)cc1/C=C\Br`, the Potency result in [1], in [2], in experiment [3], in experiment [4], in experiment [18] and in [5] was “inactive” each time. The Potency entry in [6], in experiment [10], in [11], in experiment [12] and in experiment [13] was “inactive” each time. In addition, the result in [9], in [14], in [15], in experiment [16] and in [17] was inactive.
Turning to `Cn1cnc2c(=O)[nH]c(N)nc21`, the Potency result in experiment [1], in [2], in experiment [19], in experiment [3], in [4] and in experiment [8] was “inactive” each time. Further, the Potency result in experiment [10], in experiment [11], in experiment [12] and in experiment [13] was “inactive” throughout. Further, the result in [7], in [9], in experiment [14], in [15] and in [16] was inactive.
Consider `CC(C)=CC(=O)O`, for which the Potency entry in [1], in [2], in experiment [3], in experiment [4], in experiment [5] and in [6] was “inactive” throughout. Further, the Potency entry in [8], in experiment [10], in [11], in experiment [12] and in [13] was “inactive” each time. For the same compound, the compound was classed as inactive in [7], in experiment [9], in experiment [14], in experiment [16] and in [17].
Take `CCN1CCCC(OC(=O)C(c2ccccc2)c2ccccc2)C1` (stereo unspecified): the Potency result in experiment [1], in experiment [2], in experiment [19], in experiment [5], in experiment [6] and in experiment [8] was “inactive” throughout. In addition, the Potency result in [10] and in experiment [11] was “inactive” each time. The outcome in experiment [7], in experiment [9], in experiment [14], in experiment [16] and in experiment [17] was inactive.
